Among all 5,500 compounds or so, about 2,000 (36%) were called active. Not shown: some 18% with an inconclusive outcome. No stated cut-off is given here; in the data, active means normalized growth mostly below about 0.91 (no sharp cut-off); inconclusive means no clear call, values can overlap the other calls; inactive means mostly above about 0.92. The list shows a part of the results.
Assay: chemical genetic growth profiling, strain panel (AID 1159580);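 further: tested at 20 µM; growth read once vehicle control cultures reached saturation at 30 °C; 1 = growth at the plate median or of vehicle wells; lower values mean less growth of the strain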
Conditions: S. cerevisiae deletion strains, growth OD

Measured: normalized growth

COc1cc2ccc(=O)oc2c(OC)c1OC
inactive: locus YAL021C, strain ccr4, active compounds read low 1 | locus YAL026C, strain drs2, active compounds read low 0.983 | locus YAL030W, strain snc1, active compounds read low 0.98 | locus YBL061C, strain skt5, active compounds read low 0.997 | locus YBR009C, strain hhf1, active compounds read low 0.998 | locus YBR021W, strain FUR4, active compounds read low 0.97 | locus YBR023C, strain chs3, active compounds read low 0.995 | locus YBR171W, strain sec66, active compounds read low 0.974 | locus YBR229C, strain ROT2, active compounds read low 1.02 | locus YBR231C, strain swc5, active compounds read low 1.02 | locus YBR279W, strain paf1, active compounds read low 0.991 | locus YCL011C, strain gbp2, active compounds read low 0.977 | locus YCL016C, strain dcc1, active compounds read low 0.971 | locus YCL029C, strain bik1, active compounds read low 1.03 | locus YCL069W, strain vba3, active compounds read low 0.975 | locus YCR088W, strain abp1, active compounds read low 0.98 | locus YDL005C, strain med2, active compounds read low 0.977 | locus YDL035C, strain GPR1, active compounds read low 1.04 | locus YDL040C, strain nat1, active compounds read low 0.978 | locus YDL074C, strain BRE1, active compounds read low 1.03 | locus YDL101C, strain DUN1, active compounds read low 1.02 | locus YDL134C, strain PPH21, active compounds read low 1.02 | locus YDL185W, strain tfp1, active compounds read low 1.03 | locus YDL192W, strain arf1, active compounds read low 1.01 | locus YDR001C, strain nth1, active compounds read low 1 | locus YDR069C, strain doa4, active compounds read low 0.99 | locus YDR101C, strain arx1, active compounds read low 1 | locus YDR137W, strain rgp1, active compounds read low 0.997 | locus YDR159W, strain sac3, active compounds read low 1.04 | locus YDR162C, strain NBP2, active compounds read low 1.05 | locus YDR195W, strain ref2 0.984 | locus YDR297W, strain sur2, active compounds read low 0.997 | locus YDR318W, strain mcm21, active compounds read low 1.03 | locus YDR334W, strain swr1, active compounds read low 0.98 | locus YDR335W, strain msn5, active compounds read low 0.973 | locus YDR388W, active compounds read low 1.02 | locus YDR392W, strain spt3, active compounds read low 1 | locus YDR502C, strain sam2, active compounds read low 1.02 | locus YEL003W, strain gim4, active compounds read low 0.968 | locus YEL037C, strain rad23, active compounds read low 0.987 | locus YEL061C, strain CIN8 (second series), active compounds read low 0.996 | locus YER015W, strain faa2, active compounds read low 0.995 | locus YER016W, strain bim1, active compounds read low 0.959 | locus YER110C, active compounds read low 1.01 | locus YER111C, strain swi4, active compounds read low 0.979 | locus YER155C, strain BEM2 (second series), active compounds read low 0.982 | locus YER155C, strain BEM2, active compounds read low 1 | locus YER167W, strain BCK2, active compounds read low 1.02 | locus YFR010W, strain ubp6, active compounds read low 1.01 | locus YGL078C, strain dbp3, active compounds read low 1.04 | locus YGL086W, strain mad1, active compounds read low 1 | locus YGL167C, strain pmr1, active compounds read low 0.983 | locus YGL173C, strain kem1, active compounds read low 0.956 | locus YGL227W, strain vid30, active compounds read low 0.976 | locus YGL240W, strain doc1, active compounds read low 0.985 | locus YGL248W, strain PDE1, active compounds read low 1.03 | locus YGL253W, strain hxk2, active compounds read low 0.992 | locus YGR135W, strain pre9, active compounds read low 1.04 | locus YGR229C, strain SMI1, active compounds read low 1.01 | locus YGR252W, strain gcn5, active compounds read low 1 | locus YHR013C, strain ard1, active compounds read low 0.953 | locus YHR027C, strain rpn1, active compounds read low 0.996 | locus YHR079C, strain IRE1 (second series), active compounds read low 1.01 | locus YHR094C, strain hxt1, active compounds read low 1.02 | locus YHR129C, strain ARP1, active compounds read low 1.01 | locus YHR142W, strain chs7, active compounds read low 0.951 | locus YHR200W, strain rpn10, active compounds read low 1.02 | locus YIL066C, strain RNR3, active compounds read low 1.03 | locus YIL073C, strain SPO22, active compounds read low 1.07 | locus YIL125W, strain kgd1, active compounds read low 1.01 | locus YIR030C, strain dcg1, active compounds read low 1.02 | locus YJL092W, strain hpr5, active compounds read low 0.967 | locus YJL095W, strain BCK1 (second series), active compounds read low 0.978 | locus YJL095W, strain BCK1, active compounds read low 1.02 | locus YJL115W, strain asf1, active compounds read low 0.987 | locus YJL129C, strain trk1, active compounds read low 0.961 | locus YJL134W, strain LCB3, active compounds read low 1.01 | locus YJL154C, strain vps35, active compounds read low 0.979 | locus YJL164C, strain tpk1, active compounds read low 0.991 | locus YJL166W, strain qcr8, active compounds read low 0.978 | locus YJL168C, strain set2, active compounds read low 1.02 | locus YJL187C, strain SWE1 (second series), active compounds read low 1.02 | locus YKL009W, strain mrt4, active compounds read low 1.07 | locus YKL068W, active compounds read low 0.996 | locus YKL085W, strain MDH1 (second series), active compounds read low 1.01 | locus YKL085W, strain MDH1, active compounds read low 1.01 | locus YKL160W, strain elf1, active compounds read low 0.965 | locus YKL190W, strain CNB1, active compounds read low 1.01 | locus YKR001C, strain vps1, active compounds read low 0.992 | locus YKR026C, strain gcn3, active compounds read low 1 | locus YKR091W, strain srl3, active compounds read low 0.964 | locus YLL001W, strain dnm1, active compounds read low 0.987 | locus YLL026W, active compounds read low 0.992 | locus YLL041C, strain sdh2, active compounds read low 0.979 | locus YLR027C, strain aat2, active compounds read low 0.987 | locus YLR039C, strain RIC1, active compounds read low 1.07 | locus YLR058C, strain SHM2, active compounds read low 1.04 | locus YLR102C, strain apc9, active compounds read low 1.02 | locus YLR221C, strain rsa3, active compounds read low 1.02 | locus YLR258W, strain gsy2, active compounds read low 0.992 | locus YLR262C, strain YPT6 (second series), active compounds read low 1 | locus YLR268W, strain sec22, active compounds read low 1.03 | locus YLR320W, strain mms22, active compounds read low 1.02 | locus YLR342W, strain FKS1, active compounds read low 0.979 | locus YLR357W, strain rsc2, active compounds read low 0.964 | locus YLR370C, strain arc18, active compounds read low 0.979 | locus YLR371W, strain rom2, active compounds read low 1.01 | locus YLR384C, strain iki3, active compounds read low 0.991 | locus YLR418C, strain cdc73, active compounds read low 1.03 | locus YML016C, strain PPZ1, active compounds read low 1.03 | locus YML032C, strain rad52, active compounds read low 0.996 | locus YML120C, strain ndi1, active compounds read low 0.979 | locus YML124C, strain tub3, active compounds read low 1.02 | locus YMR058W, strain fet3, active compounds read low 0.974 | locus YMR078C, strain ctf18, active compounds read low 1.02 | locus YMR125W, strain sto1, active compounds read low 0.976 | locus YMR129W, active compounds read low 0.991 | locus YMR205C, strain PFK2, active compounds read low 0.995 | locus YMR223W, strain ubp8, active compounds read low 0.999 | locus YMR231W, strain pep5, active compounds read low 0.98 | locus YMR307W, strain GAS1, active compounds read low 1.07 | locus YNL067W, strain RPL9B, active compounds read low 1.02 | locus YNL071W, strain lat1, active compounds read low 0.999 | locus YNL153C, strain GIM3, active compounds read low 1.02 | locus YNL209W, strain ssb2, active compounds read low 0.976 | locus YNL233W, strain BNI4, active compounds read low 1.01 | locus YNL248C, strain rpa49, active compounds read low 0.962 | locus YNL250W, strain rad50, active compounds read low 1.03 | locus YNL271C, strain bni1, active compounds read low 1.02 | locus YNL298W, strain CLA4, active compounds read low 0.999 | locus YNL307C, strain MCK1, active compounds read low 1.03 | locus YNL322C, strain KRE1 (second series), active compounds read low 0.971 | locus YNL322C, strain KRE1, active compounds read low 1.02 | locus YNR049C, strain mso1, active compounds read low 0.954 | locus YNR052C, strain pop2, active compounds read low 1.02 | locus YOL006C, strain TOP1, active compounds read low 1.06 | locus YOL012C, strain htz1 1.05 | locus YOL147C, strain pex11, active compounds read low 1.01 | locus YOR001W, strain rrp6, active compounds read low 1.02 | locus YOR061W, strain CKA2, active compounds read low 1.04 | locus YOR069W, strain VPS5, active compounds read low 1.01 | locus YOR070C, strain gyp1, active compounds read low 0.994 | locus YOR080W, strain dia2, active compounds read low 0.968 | locus YOR083W, strain WHI5, active compounds read low 0.952 | locus YOR106W, strain vam3, active compounds read low 0.969 | locus YOR136W, strain idh2, active compounds read low 1.03 | locus YOR144C, strain elg1, active compounds read low 1.02 | locus YOR184W, strain ser1, active compounds read low 1.04 | locus YOR265W, strain rbl2, active compounds read low 0.994 | locus YOR270C, strain vph1, active compounds read low 0.957 | locus YOR290C, strain snf2, active compounds read low 0.964 | locus YOR316C, strain cot1, active compounds read low 1.02 | locus YPL051W, strain arl3, active compounds read low 0.982 | locus YPL078C, strain atp4, active compounds read low 0.966 | locus YPL106C, strain sse1, active compounds read low 0.977 | locus YPL240C, strain hsp82, active compounds read low 0.986 | locus YPR119W, strain clb2, active compounds read low 1.01 | locus YPR141C, strain kar3, active compounds read low 1.02 | locus YPR163C, strain tif3, active compounds read low 1.03 | locus YPR167C, strain met16, active compounds read low 1.04 | strain wtn01, active compounds read low 1.02
